In PubChem BioAssay (NCI):
This is part of a sample that, as a whole, favours compounds with a hit. Of some 83,000 tested, about 20% had one in any assay.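 Interpretation: 100, growth as untreated; towards 0, rising growth inhibition; 0, no net growth; 0 to -100, cell death. Compounds scoring below 10 were considered active.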 Calls of active or inactive are those of the source.

Legend:
Assay in all cases: NCI-60 one-dose screen, 48 h (100 = growth as untreated, 0 = no growth, -100 = all killed)
Conditions in all cases: 10 µM unless noted
[1] = tested on: MOLT-4 leukemia
[2] = tested on: SR leukemia
[3] = tested on: RPMI-8226 leukemia
[4] = tested on: OVCAR-8 ovarian
[5] = tested on: OVCAR-5 ovarian
[6] = tested on: OVCAR-4 ovarian
[7] = tested on: SK-OV-3 ovarian
[8] = tested on: IGROV1 ovarian
[9] = tested on: OVCAR-3 ovarian
[10] = tested on: HS 578T breast
[11] = tested on: NCI/ADR-RES ovarian
[12] = tested on: T-47D breast
[13] = tested on: BT-549 breast
[14] = tested on: MDA-MB-435 melanoma
[15] = tested on: SW-620 colon
[16] = tested on: MCF7 breast
[17] = tested on: HCT-116 colon
[18] = tested on: HCC-2998 colon
[19] = tested on: KM12 colon

Measured: growth

CC1=C(CCCOC(=O)[C@H](N)CC(C)C)C2=C(C)C3(CC3)[C@@](C)(O)C(=O)C2=C1
active: [4] 3.99% | [6] 4.85% | [7] -18.1% | [8] 2.81% | [9] -14% | [11] 3.96% | [12] 5.21% | [13] -9.68% | [17] 9.3% | [18] 0.215%
inactive: [1] 80% | [2] 95.1% | [3] 90% | [5] 22.8% | [10] 79% | [14] 69.8% | [15] 87.1% | [16] 37.8% | [19] 79.8%

C[S+]1C=Cc2ccccc2C1c1ccc(Cl)cc1 (configuration not stated)
inactive: [1] 85.7% | [2] 93.4% | [3] 40.8% | [4] 95.2% | [5] 118% | [6] 66.5% | [7] 116% | [9] 89.8% | [10] 77.7% | [11] 101% | [12] 89.9% | [13] 85.6% | [14] 75% | [15] 112% | [16] 84.5% | [17] 81.6% | [18] 103%
active: [8] -85.2% | [19] 1.91%

O=C(CC1(O)C(=O)N(Cc2ccccc2)c2ccc(Cl)cc21)c1ccc(C(=O)NCC2CCC3(CC2)OOC2(CCCCC2)OO3)cc1 (configuration not stated)
active: [1] -50.5% | [2] -44.2% | [3] -27.7% | [4] -27.5% | [5] 5.96% | [6] -40.2% | [8] -35.2% | [9] -83.8% | [10] -4.46% | [11] -42.7% | [12] -56% | [14] -67.8% | [15] -56.5% | [17] 3.72% | [19] -67.3%
inactive: [7] 68% | [13] 11.8% | [16] 17.4% | [18] 67.6%

COC(=O)N[C@H]1CCc2c(Br)c(OC)c(OC)c(OC)c2-c2ccc(SC)c(=O)cc21
active: [1] 3.15% | [2] -9.73% | [3] -3.46% | [8] 9.6% | [9] -40.5% | [10] 1.22% | [11] 7.33% | [14] -55.7% | [17] 3.67% | [19] -4.65%
inactive: [4] 14.8% | [5] 35.9% | [6] 24.7% | [7] 33.1% | [12] 50.5% | [13] 17.1% | [15] 17.5% | [16] 12.8% | [18] 17.2%

COc1cc(C=C2c3ccccc3C(=O)c3ccccc32)ccc1OCCCCOc1cc2c(cc1OC)C(=O)N1CCCC1C=N2 (configuration not stated)
active: [1] -53.2% | [2] -84.7% | [3] -10% | [4] -30.4% | [5] -61.3% | [6] -41.1% | [7] -52.4% | [8] -85% | [9] -75.2% | [10] -25.9% | [11] 6.1% | [12] -30% | [13] -40.2% | [14] -57.6% | [15] -84.4% | [16] -77.1% | [17] -85.3% | [18] -94.4% | [19] -85.7%

C[N+](C)(C)Cc1cc(Cl)ccc1O
inactive: [1] 96.9% | [2] 104% | [3] 76.3% | [4] 99.4% | [5] 101% | [6] 92.8% | [7] 110% | [8] 95.1% | [9] 109% | [10] 103% | [11] 104% | [12] 99.4% | [13] 91.9% | [14] 106% | [15] 97.9% | [16] 104% | [17] 106% | [18] 104% | [19] 108%

CCCCCSC1C2C(=O)C(Br)=CC13CCNc1c(O)c4c5c(c13)=[N+]2CCC=5C=N4 (configuration not stated)
inactive: [11] 29.1% | [13] 36.1%
active: [1] -45.5% | [2] -14.1% | [3] -17% | [4] -30.2% | [5] -55.2% | [6] -88.6% | [7] -2.42% | [8] -64.6% | [9] -79.5% | [10] 4.01% | [12] -48.2% | [14] -81.1% | [15] -54.5% | [16] -54.9% | [17] -92.3% | [18] -68.4% | [19] 2.34%

N#CC1C(C#N)C2CCC1C1C2N1c1ccccc1 (configuration not stated)
inactive: [1] 91.2% | [2] 91.5% | [3] 95.8% | [4] 114% | [5] 92.4% | [6] 106% | [7] 100% | [8] 85.1% | [9] 107% | [10] 112% | [11] 111% | [12] 108% | [13] 98.1% | [14] 107% | [15] 100% | [16] 101% | [17] 95.1% | [18] 102% | [19] 102%
